Each structure is given as a SMILES string. This is part of a sample that, as a whole, favours compounds with a hit. Of some 83,000 tested, about 20% had one in any assay.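 In brief: 96-well plates, 48 h treatment, single concentration, percent growth endpoint.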 Unmarked numbers belong to inactive results. Active and inactive are the calls of the source. The calls were made as follows: active = growth percent below 10; inactive = the rest.

Some test systems named below: DU-145 prostate; K-562 leukemia; MALME-3M melanoma; MDA-MB-231 breast; RXF 393 renal; SF-268 CNS; SF-295 CNS; SF-539 CNS; UACC-257 melanoma; M14 melanoma; HCT-15 colon; HT29 colon; SNB-75 CNS; SNB-19 CNS; U251 CNS; PC-3 prostate; SK-MEL-5 melanoma; UACC-62 melanoma; LOX IMVI melanoma; SK-MEL-28 melanoma.
What all share (experiment): NCI-60 one-dose screen, 48 h (100 = growth as untreated, 0 = no growth, -100 = all killed)
Settings in all cases: 10 µM unless noted

In the case of `CN1C(=O)/C(=C2\SC(=Nc3ccccc3)N(Nc3ccccc3)C2=O)c2ccccc21`, the growth was 109% in the test on DU-145 prostate; 99.5% in the test on K-562 leukemia; 110% in the test with MALME-3M melanoma; 91.4% in the test on MDA-MB-231 breast; 109% in the test on RXF 393 renal; 95.4% with SF-268 CNS. In addition, the growth in the test with SF-295 CNS is 105%; in the test with SF-539 CNS, 94.9%; in the test with UACC-257 melanoma, 106%; with M14 melanoma, 101%; in the test on HCT-15 colon, 105%; in the test with HT29 colon, 119%. Moreover, the growth in the test with SNB-75 CNS is 78.9%; in the test with SNB-19 CNS, 95.9%; with U251 CNS, 100%; with PC-3 prostate it was 86.6%; in the test with SK-MEL-5 melanoma, 99.3%; with UACC-62 melanoma, 81.3%. Moreover, the growth in the test on LOX IMVI melanoma was 93.5%; in the test with SK-MEL-28 melanoma, 105%.

For `S=c1[nH]c(=S)c2c(-c3ccccc3)c(-c3ccccc3)oc2[nH]1`, the growth in the test with DU-145 prostate was 109%; in the test with K-562 leukemia it was 80.2%; in the test with MALME-3M melanoma, 107%; in the test on MDA-MB-231 breast it was 99%; in the test on RXF 393 renal it was 91.2%; with SF-268 CNS, 104%. Moreover, the growth in the test on SF-295 CNS is 97.5%; in the test on SF-539 CNS, 98.3%; in the test with UACC-257 melanoma, 80.1%; in the test on M14 melanoma, 105%; with HCT-15 colon it was 99.1%; with HT29 colon, 102%. Further, the growth in the test with SNB-75 CNS is 95.2%; in the test on SNB-19 CNS it was 96.2%; in the test on U251 CNS, 95.9%; with PC-3 prostate, 103%; in the test on SK-MEL-5 melanoma it was 108%; with UACC-62 melanoma, 93.9%. In addition, the growth in the test on LOX IMVI melanoma is 96.5%; in the test on SK-MEL-28 melanoma it was 105%.

Consider `O=P(O)(O)OCC1OC(n2cnc3c(NCc4ccco4)ncnc32)C(O)C1O` (stereo not given), for which the growth is -58.5% (active) in the test on DU-145 prostate; 63.3% with K-562 leukemia; 87.4% in the test with MALME-3M melanoma; -21.5% (active) in the test on MDA-MB-231 breast; 4.85% (active) in the test with RXF 393 renal; 29.3% in the test with SF-268 CNS. The growth with SF-295 CNS is 34.7%; in the test with SF-539 CNS, 16.1%; in the test on UACC-257 melanoma, 77.6%; in the test with M14 melanoma it was 34.5%; in the test on HCT-15 colon it was 5.11% (active); in the test with HT29 colon, 16.7%. Moreover, the growth with SNB-75 CNS was 8.93% (active); in the test with SNB-19 CNS, 31.9%; with U251 CNS, 38.3%; in the test on PC-3 prostate it was 9.01% (active); in the test with SK-MEL-5 melanoma it was 40.2%; in the test with UACC-62 melanoma, 45.4%. Moreover, the values for the growth in the test on LOX IMVI melanoma and in the test with SK-MEL-28 melanoma were -30.9% (active) and 87%, respectively.

For the compound `COc1ccc(C(=O)/C=C/c2ccc(Cl)cc2)cc1S(=O)(=O)Nc1c(N)nc(SC)[nH]c1=O`, the growth is 88.3% with DU-145 prostate; 3.84% (active) with K-562 leukemia; 90.1% with MALME-3M melanoma; 68.2% in the test with MDA-MB-231 breast; 92% in the test on RXF 393 renal; 45.3% with SF-268 CNS. Further, the growth with SF-295 CNS was 90.1%; in the test on SF-539 CNS, -5.49% (active); with UACC-257 melanoma, 90.9%; with M14 melanoma, 74.7%; in the test with HCT-15 colon, 65.7%; in the test on HT29 colon, 31.3%. For the same compound, the growth is 33.4% with SNB-75 CNS; 8.18% (active) in the test on SNB-19 CNS; -4.2% (active) in the test on U251 CNS; 39.1% in the test on PC-3 prostate; 74.1% in the test with SK-MEL-5 melanoma; 62.3% in the test with UACC-62 melanoma. Moreover, the growth with LOX IMVI melanoma was 2.64% (active); with SK-MEL-28 melanoma, 97.4%.

As to `CN1C(=O)/C(=C/c2ccc(C(=O)Nc3ncc(Cc4cccc(Cl)c4)s3)cc2)SC1=S`, the growth in the test on DU-145 prostate is 66.3%; in the test on K-562 leukemia, 55.1%; with MALME-3M melanoma it was 67.9%; in the test with MDA-MB-231 breast, 77.4%; in the test on RXF 393 renal it was 64.4%; in the test with SF-268 CNS it was 61.7%. For the same compound, the growth in the test with SF-295 CNS is 31%; with SF-539 CNS, 67.5%; in the test with UACC-257 melanoma, 79.8%; in the test with M14 melanoma, 17%; in the test on HCT-15 colon, 35.3%; with HT29 colon, 61.1%. Besides, the growth was 73.6% in the test with SNB-75 CNS; 73.5% in the test on SNB-19 CNS; 65.2% with U251 CNS; 73.3% in the test on PC-3 prostate; 25.7% with SK-MEL-5 melanoma; 20.4% with UACC-62 melanoma. Also, the figures for the growth with LOX IMVI melanoma and in the test with SK-MEL-28 melanoma were 22.7% and 63.4%, respectively.

In the case of `Oc1c(CN2CCC(N3CCCCC3)CC2)cc(Cc2cc(CN3CCC(N4CCCCC4)CC3)c(O)c3ncccc23)c2cccnc12`, the growth is 37.1% with DU-145 prostate; 5.46% (active) with K-562 leukemia; 15.4% in the test with MALME-3M melanoma; 18.3% in the test on MDA-MB-231 breast; 57.5% in the test on RXF 393 renal; 27.9% in the test with SF-268 CNS. Further, the growth was 31.1% in the test with SF-295 CNS; -55.4% (active) in the test with SF-539 CNS; 57.2% with UACC-257 melanoma; -26% (active) in the test on M14 melanoma; 20.6% in the test on HCT-15 colon; 16% with HT29 colon. In addition, the growth is 54.1% in the test with SNB-75 CNS; 36.6% with SNB-19 CNS; 24.6% with U251 CNS; 17.7% with PC-3 prostate; 34.1% in the test on SK-MEL-5 melanoma; -18.3% (active) with UACC-62 melanoma. Further, the growth with LOX IMVI melanoma is 4.36% (active); in the test on SK-MEL-28 melanoma, 31.5%.

Consider `CSc1nc(C)c([N+](=O)[O-])c(N)n1`, for which the growth is 109% with DU-145 prostate; 91% in the test on K-562 leukemia; 104% with MALME-3M melanoma; 96.5% in the test on MDA-MB-231 breast; 114% in the test on RXF 393 renal; 105% with SF-268 CNS. For the same compound, the growth was 109% with SF-295 CNS; 104% in the test with SF-539 CNS; 84.7% in the test on UACC-257 melanoma; 91.8% in the test on M14 melanoma; 107% in the test with HCT-15 colon; 85.4% in the test with HT29 colon. The growth in the test on SNB-75 CNS was 98.7%; in the test with SNB-19 CNS, 96.9%; with U251 CNS it was 87.9%; in the test on PC-3 prostate, 85.3%; in the test with SK-MEL-5 melanoma, 102%; in the test on UACC-62 melanoma, 98%. In addition, the growth in the test on LOX IMVI melanoma was 96.7%; with SK-MEL-28 melanoma, 120%.

For the origin of these results see PubChem BioAssay (NCI).
